Drawing on PubChem BioAssay, this text covers composite z-score and composite Z-score for 15 molecules.

The source made the active and inactive calls.

One experiment concerns the target Albumin (Bos taurus) (UniProt P02769). As to the kind of experiment: bovine serum albumin binders on microarray, profiling panel, artefact control for SMM control protein annotation, biochemical, small-molecule microarray, Alexa647 label, 635/667 nm fluorescence (AID 1118).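 Also: score merges 667 nm emission intensity and signal-to-noise per printed compound spot.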 The following applies: BSA-A647 binding, fluorescence 635 nm, higher = more signal.
The nature of experiment [1]: small-molecule microarray binders of probe aXIP, primary screen, biochemical, NeuroSMM set, 635/667 nm fluorescence (AID 1119).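 Also: probe is the protein aXip251-270 applied at 1 µg/mL to compound-printed slides; binding of probe to printed compounds measured as 667 nm fluorescence plus signal to noise.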 Particulars: higher = more signal, called active from +8 up or from −8 down.
Experiment [2] can be described thus: small-molecule binders of probe aNOTCH3, primary screen, biochemical, small-molecule microarray, 635/667 nm fluorescence (AID 1120).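 Also: probe is a biotin-tagged antibody raised against NOTCH3 rather than NOTCH3 protein; score merges spot fluorescence near 667 nm with spot signal to noise.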 Particulars: higher = more signal.
A short description of experiment [3]: small-molecule binders of probe aNOTCH2, primary screen, biochemical, small-molecule microarray, 635/667 nm fluorescence (AID 1121).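 Also: score merges feature fluorescence read at 667 nm with its signal to noise.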 The following applies: higher = more signal.
Experiment [4] addresses Carbonic anhydrase 2 (Homo sapiens) (UniProt P00918). The experiment is described as follows: CAII small-molecule binders, profiling panel, biochemical, small-molecule microarray, Alexa647-labelled CAII (AID 1122). Particulars: CAII-A647 binding fluorescence, higher = more signal.
Experiment [5] in a line: COS7 lysate on small-molecule microarray, probe aHis, 635 nm (AID 1123).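 Also: z-score combines 667nm fluorescence intensity with signal-to-noise per printed compound spot.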 Particulars: COS7 cell lysate, fluorescence, higher = more signal.
Experiment [6] can be described thus: compound binding in COS7 lysate, probe aLAP1, primary screen, cell lysate, small-molecule microarray (AID 1124).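 Also: lysate comes from COS7 cells expressing LAP1 and is applied at 0.3 µg/mL; score merges spot fluorescence near 667 nm with signal-to-noise over triplicate slides.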 The following applies: probe aLAP1, fluorescence, higher = more signal.
For another experiment, the system named is Sam68 (KHDRBS1). As to the kind of experiment: Sam68 small-molecule binders, primary screen, biochemical, small-molecule microarray, 635 nm fluorescence (AID 1125).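 Also: score merges 667 nm channel intensity with signal to noise over triplicate slides.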 Particulars: small-molecule microarray binding, higher = more signal.
Experiment [7] has as its system Chordin-like protein 2 (CHRDL2). The experiment is described as follows: CHRDL2 small-molecule binders, primary screen, biochemical, small-molecule microarray, 635 nm fluorescence (AID 1126).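 Also: printed compound slides probed with Chrdl2 protein at 4 µg/mL for 1 h at 4 C; score merges 667 nm emission intensity with signal to noise over three replicate slides.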 Particulars: small-molecule microarray binding, fluorescence 635 nm; higher = more signal.
The target in experiment [8] is Concanavalin-A (Canavalia ensiformis) (UniProt P02866). As to the kind of experiment: ConA small-molecule binders, primary screen, artefact control for SMM control protein annotation, biochemical, small-molecule microarray, Alexa647 label, 635 nm (AID 1127).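 Also: z combines 667 nm emission intensity with signal-to-noise across three replicate slides.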 Particulars: ConA-A647 binding fluorescence, higher = more signal.
Chain of Concanavalin-A (Canavalia ensiformis) (P02866 whole entry, looked up): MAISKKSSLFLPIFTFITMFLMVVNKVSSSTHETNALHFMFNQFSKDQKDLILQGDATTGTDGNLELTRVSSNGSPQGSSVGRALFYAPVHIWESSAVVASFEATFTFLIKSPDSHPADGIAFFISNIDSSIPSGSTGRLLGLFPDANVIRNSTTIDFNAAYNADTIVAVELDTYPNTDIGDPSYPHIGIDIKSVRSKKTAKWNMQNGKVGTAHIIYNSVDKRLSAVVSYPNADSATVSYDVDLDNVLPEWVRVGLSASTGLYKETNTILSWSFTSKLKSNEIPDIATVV

Chain of Albumin (Bos taurus) (P02769 whole entry, looked up): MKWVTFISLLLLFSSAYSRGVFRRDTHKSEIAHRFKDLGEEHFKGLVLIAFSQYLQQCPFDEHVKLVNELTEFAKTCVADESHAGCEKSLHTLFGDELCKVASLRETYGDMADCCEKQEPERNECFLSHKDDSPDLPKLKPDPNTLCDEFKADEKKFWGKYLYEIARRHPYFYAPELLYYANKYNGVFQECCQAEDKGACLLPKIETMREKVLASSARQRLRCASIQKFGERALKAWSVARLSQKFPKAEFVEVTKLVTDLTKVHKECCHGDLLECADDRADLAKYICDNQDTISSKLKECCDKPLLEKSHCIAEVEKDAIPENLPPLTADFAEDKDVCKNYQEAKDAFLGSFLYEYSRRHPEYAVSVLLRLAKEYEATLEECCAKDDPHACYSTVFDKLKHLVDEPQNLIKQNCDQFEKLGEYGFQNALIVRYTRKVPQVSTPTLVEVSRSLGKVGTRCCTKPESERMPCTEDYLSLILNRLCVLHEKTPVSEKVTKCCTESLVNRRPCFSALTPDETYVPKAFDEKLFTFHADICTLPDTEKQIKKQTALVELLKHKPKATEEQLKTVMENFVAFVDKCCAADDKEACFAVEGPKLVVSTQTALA

On to `CC(C)OC(=O)C1=CCC(c2cccc(Cl)c2)O1` (stereo not given), for which the composite z-score was 0.569 with Albumin (Bos taurus); -0.36 in experiment [2]; -0.169 in experiment [3]; 0.848 in [4]; 2.72 in [5]; -0.157 in experiment [6]. The composite z-score is 0.649 in the experiment with Sam68 (KHDRBS1), -1.72 in [7] and 0.417 in experiment [8]. In [1], the composite Z-score was 0.403 (inactive).

As for `COCCCNC(=O)[C@@]1(Sc2ccc(C)cc2)CC(=O)N(Cc2ccccc2)[C@@H]1c1ccc(CO)cc1`, the composite z-score in the experiment with Albumin (Bos taurus) was 0.146; in experiment [2], -0.689; in [3] it was -0.134; in experiment [4], 0.534; in [5] it was 2.54; in experiment [6] it was 0.378. The composite z-score in the experiment on Sam68 (KHDRBS1) was 0.0145; in experiment [7], -0.21; in experiment [8] it was -0.668. The composite Z-score in [1] was 0.201 (inactive).

On to `O=C1O[C@@H](c2ccccc2)[C@@H](c2ccccc2)N2[C@@H](c3ccccc3OCCO)[C@]3(C(=O)Nc4ccc(C#CC5(O)CCCCCC5)cc43)[C@@H](C(=O)NC[C@H](O)c3ccccc3)[C@H]12`, for which the composite z-score in the experiment with Albumin (Bos taurus) came out at 0.644; in [2], 0.638; in experiment [3] it was 0.0062; in experiment [4], 0.244; in [5] it was 2.29; in experiment [6], 0.146. The composite z-score in the experiment on Sam68 (KHDRBS1) is 1; in experiment [7] it was -0.134; in experiment [8] it was 0.622. In addition, the composite Z-score in experiment [1] is 1.17 (inactive).

Consider `[N-]=[N+]=NCc1ccccc1C[C@]1(C(N)=O)N=C(c2ccc(OCCCO)cc2)O[C@H]1c1ccccc1N=[N+]=[N-]`, for which the composite z-score in the experiment with Albumin (Bos taurus) amounted to 0.421; in experiment [2], 0.327; in [3], 0.0185; in experiment [4], 0.513; in experiment [5], 1.46; in experiment [6], 0.312. The composite z-score was 1.23 in the experiment with Sam68 (KHDRBS1), -0.652 in experiment [7] and 1.09 in experiment [8]. Also, in experiment [1], the composite Z-score is -0.338 (inactive).

Take `C[C@H]1C2[C@H](Cc3ccccc3)NC(=O)[C@]23C(=O)N[C@H](Cc2ccccc2)C(=O)N[C@H](Cc2ccccc2)C(=O)NC/C=C/CCC/C=C/C3[C@@H]2O[C@]12C` (stereo not given in full): the composite z-score is 0.63 in the experiment with Albumin (Bos taurus); -0.246 in experiment [2]; -0.115 in experiment [3]; 0.312 in experiment [4]; 1.25 in [5]; 0.338 in [6]. In addition, the results for the composite z-score (in the experiment on Sam68 (KHDRBS1); in [7]; in experiment [8]) were 0.179, 0.8 and 0.472, respectively. For the same molecule, in experiment [1], the composite Z-score is 0.312 (inactive).

As to `CC(C)NC(=O)[C@@H]1c2ccccc2C(=O)N(C2CCCCC2)[C@H]1c1ccc(CO)cc1`, the composite z-score with Albumin (Bos taurus) was -0.338; in experiment [2], -0.0731; in experiment [3], -0.0326; in experiment [4], 0.336; in [5], 1.47; in experiment [6], -0.0044. Besides, the composite z-score in the experiment on Sam68 (KHDRBS1) is 0.77; in [7] it was -0.329; in [8], 0.661. Further, the composite Z-score in experiment [1] was -0.101 (inactive).

Consider `CCCCN1CC=CC23O[C@@H]4/C=C\CCCOC(=O)C4[C@H]2C(=O)N(C(C)CO)[C@@H]3C1=O` (stereo not given in full), for which the composite z-score with Albumin (Bos taurus) was 0.962; in experiment [2], -0.222; in experiment [3], -0.151; in experiment [4], 0.839; in [5], 0.296; in experiment [6], 0.203. Also, the composite z-score is -0.296 in the experiment on Sam68 (KHDRBS1), 0.112 in [7] and -1.23 in experiment [8]. Moreover, the composite Z-score in experiment [1] is 0.727 (inactive).

Consider `COc1ccc(C(O)C2C=CC3C(=O)N(c4ccccc4)C(=O)C3N2Nc2ccccc2)c2ccccc12` (stereo not given), for which the composite z-score is 0.705 with Albumin (Bos taurus); 0.19 in experiment [2]; -0.0528 in experiment [3]; 0.522 in experiment [4]; 1.97 in [5]; 0.0206 in experiment [6]. Further, the results for the composite z-score (in the experiment with Sam68 (KHDRBS1); in experiment [7]; in [8]) were -0.309, -0.841 and 0.69, respectively. Further, the composite Z-score in [1] was 0.0542 (inactive).

For the molecule `COC(=O)[C@@]1(Cc2ccc(F)cc2)[C@H]2c3cc(C(=O)N4CCCC4)n(CCc4ccc(OC)c(Br)c4)c3C[C@H]2CN1C(=O)c1ccccc1`, the composite z-score in the experiment with Albumin (Bos taurus) came out at 0.843; in experiment [2] it was 0.591; in experiment [3], 0.323; in [4], 0.599; in [5] it was 3.26; in experiment [6], 0.987. For the same molecule, the composite z-score was 1.33 with Sam68 (KHDRBS1), -1.39 in experiment [7] and 1.15 in [8]. The composite Z-score in [1] is -0.61 (inactive).

Take `C=C[C@H](C)[C@H](OC(=O)Nc1ccc(OC)cc1)c1ccc(O)c2ccccc12`: the composite z-score is 0.171 in the experiment with Albumin (Bos taurus); -0.185 in [2]; -0.193 in [3]; 0.696 in [4]; 0.702 in experiment [5]; 0.513 in experiment [6]. The figures for the composite z-score (in the experiment on Sam68 (KHDRBS1); in [7]; in experiment [8]) were -0.07, 0.396 and -0.503, respectively. Further, in experiment [1], the composite Z-score is 0.741 (inactive).

On to `O=C1c2ccccc2[C@](Cc2ccccc2I)(C(=O)O)[C@H](c2ccc(CO)cc2)N1Cc1ccccc1C(F)(F)F`, for which the composite z-score with Albumin (Bos taurus) is 0.449; in experiment [2], -0.0647; in [3], -0.106; in [4], 0.583; in [5], 1.91; in experiment [6] it was 1.77. The composite z-score with Sam68 (KHDRBS1) was 0.431; in experiment [7] it was -0.697; in [8], 0.918. Moreover, the composite Z-score in [1] was -0.249 (inactive).

Consider `O=S(=O)(NCCCO)c1ccc(Br)cc1`, for which the composite z-score is 0.45 with Albumin (Bos taurus); -0.0414 in experiment [2]; -0.057 in experiment [3]; 0.62 in [4]; 0.0505 in [5]; 0.337 in experiment [6]. In addition, the composite z-score was 0.522 with Sam68 (KHDRBS1), 0.678 in experiment [7] and 0.397 in experiment [8]. Moreover, the composite Z-score in [1] was -0.854 (inactive).

On to `O=C1c2ccccc2[C@@]2(Cc3ccccc3N(Cc3ccccc3)C2=O)[C@H](c2ccc(CO)cc2)N1Cc1ccccc1C(F)(F)F`, for which the composite z-score in the experiment with Albumin (Bos taurus) was 0.811; in experiment [2], -0.128; in [3] it was -0.0705; in [4], 0.781; in experiment [5], 1.04; in [6] it was -0.381. In addition, the results for the composite z-score (with Sam68 (KHDRBS1); in experiment [7]; in [8]) were -1.31, -1.5 and -0.486, respectively. The composite Z-score in [1] was -0.372 (inactive).

`[N-]=[N+]=NCc1ccccc1C[C@]1(C(=O)NCC(O)CO)COC(c2ccc(OCCCO)cc2)=N1` (stereo not given in full): the composite z-score in the experiment with Albumin (Bos taurus) was determined as 1.03; in experiment [2] it was 0.0566; in [3], 0.446; in experiment [4], 0.8; in experiment [5], 3.3; in [6], 1.38. Also, the composite z-score was 1.12 in the experiment on Sam68 (KHDRBS1), -1.37 in experiment [7] and 0.954 in [8]. In addition, in experiment [1], the composite Z-score is 0.621 (inactive).

Take `C=C(CCCC)/C(=C/C[C@@H](OC(=O)c1ccncc1)c1ccc(CO)o1)c1cc(C(=O)OC)ccc1OC`: the composite z-score with Albumin (Bos taurus) was 0.662; in experiment [2] it was 0.0897; in experiment [3], -0.0349; in experiment [4], 0.709; in [5], 1.46; in [6], 0.924. Besides, the results for the composite z-score (in the experiment with Sam68 (KHDRBS1); in [7]; in [8]) were 1.3, 0.422 and 1.15, respectively. Moreover, in experiment [1], the composite Z-score is 0.421 (inactive).
